Activity calls are given as the source filed them. Rule for the calls: active = hit-call score of the fitted dose curve at least 0.9, where 1 is the maximum; inactive = score below 0.9.
Experiment: ATG_M_19_CIS: Attagene CIS-FACTORIAL HepG2 Assay for M19 Transcription Factor (Internal Marker) (AID 2282939)
Details: HepG2 Attagene CIS-FACTORIAL M19 internal marker reporter; actives raise or lower the signal
Method: ATG_CIS is a cell-based, multiplexed-readout assay that uses HepG2, a human liver cell line, with measurements taken at 24 hours after chemical dosing in a 24-well plate.ATG_M_19_CIS is one of 52 assay component(s) measured or calculated from the ATG_CIS assay. It is designed to make measurements of mRNA induction, a form of inducible reporter, as detected with fluorescence intensity signals by Reverse transcription polymerase chain reaction (RT-PCR) and Capillary electrophoresis technology.Data from the assay component ATG_M_19_CIS was analyzed into 1 assay endpoint. This assay endpoint, ATG_M_19_CIS, was analyzed with bidirectional fitting relative to DMSO as the negative control and baseline of activity. Using a type of inducible reporter, measures of mRNA for gain or loss-of-signal activity can be used to understand the background control at the transcription factor-level as they relate to the gene . Furthermore, this assay endpoint can be referred to as a secondary readout, because this assay has produced multiple assay endpoints where this one serves a background control function. To generalize the intended target to other relatable targets, this assay endpoint is annotated to the background measurement intended target family, where the subfamily is internal marker.
Human liver HepG2 cells are transiently transfected with multiple reporter transcription units (MRTUs) in 6-well plates using FuGene 6 reagent (Roche; 3 ml FuGene/1 mg DNA). The MRTU constructs are regulated by a cis-regulating element (promoter). […] A major difference between the CIS and TRANS system is that in CIS activities of endogenous TFs are measured, whereas the TRANS assay evaluates changes in activities of exogenous, chimeric NR-Gal4 proteins. […] At the end of 24 hour incubation, total RNA was isolated using TriZol reagent (Invitrogen). The isolated RNA is then reverse-transcribed using oligo(dT) primer and Mo-MLV reverse transcriptase (Invitrogen) with DNAse I (Ambion) treatment for 30 min. The one-tenth of the produced cDNA was amplified by PCR using Taq DNA polymerase (Invitrogen) and two reporter sequence-specific primers. The PCR products were fluorescently labeled by primer extension with 6-arboxyfluorescein (6-FAM) 5'-labeled reporter sequence-specific primer (2 min at 95 C, 20 s at 68 C and 10 min at 72 C) and these products were digested with 5U of HpaI (New England Biolabs) for 2h at 37 C. The fragments were purified using Qiaquick PCR columns (Qiagen), analyzed on an ABI 3130xL genetic analyzer (Applied Biosystems) with peak positions identified by using a set of X-rhodamine (ROX)-labeled MapMarker1000 molecular weight standards (BioVentures). The raw capillary electrophoresis data was processed using Attagraph software (Attagene).

Compound | outcome | AC50
BrCCCCBr | inactive | –
O=C(NC(=O)c1c(F)cccc1F)Nc1cc(Cl)c(F)c(Cl)c1F | inactive | –
CC(C)CC(C)(c1ccc(O)cc1)c1ccc(O)cc1 | inactive | –
CCCCS(=O)(=O)Cl | inactive | –
C=CCN=C=S | inactive | –
c1ccc2sc(SNC3CCCCC3)nc2c1 | inactive | –
CCC[N+](CCC)(CCC)CCC | inactive | –
N#CS | inactive | –
CC(C)CP(=S)(S)CC(C)C | inactive | –
CCCCN(CCCCO)N=O | inactive | –
Nc1ccc(-c2ccccc2)cc1 | inactive | –
CCOC(=O)c1ccccc1S(=O)(=O)NC(=O)Nc1nc(Cl)cc(OC)n1 | inactive | –
CC(C)(C1CCC(O)CC1)C1CCC(O)CC1 (stereo not given) | inactive | –
OC(c1ccc(Cl)cc1)(c1ccc(Cl)cc1)c1cccnc1 | inactive | –
CC(C)(C)c1ccccc1O | inactive | –
N#Cc1ccccc1N | inactive | –
CCNc1nc(NCC)nc(SC)n1 | inactive | –
CS(=O)(=O)c1ccc(C(=O)C2C(=O)CCCC2=O)c(Cl)c1COCC(F)(F)F | inactive | –
O=C1c2ccccc2C(=O)C1C(=O)C(c1ccccc1)c1ccc(Cl)cc1 (stereo not given) | – | 33.4 µM (active)
C=CC(=O)NC(C)(C)CC(C)=O | inactive | –

Compound | outcome | AC50
CCOP(=O)(OCC)OC(=CCl)c1ccc(Cl)cc1Cl | inactive | –
BrCc1ccc(Br)cc1 | inactive | –
Cc1cc(C)cc(C)c1 | inactive | –
OC[C@@H](O)[C@H]1O[C@@H]2O[C@H](C(Cl)(Cl)Cl)O[C@@H]2[C@H]1O | inactive | –
[F][Sn]([c]1ccccc1)([c]1ccccc1)[c]1ccccc1 | inactive | –
CC(c1ccccc1)(c1ccc(O)cc1)c1ccc(O)cc1 | inactive | –
C[C@@H]1O[C@@H](O[C@H]2C[C@@H](O)[C@]3(CO)[C@H]4[C@H](O)C[C@]5(C)[C@@H](C6=CC(=O)OC6)CC[C@]5(O)[C@@H]4CC[C@]3(O)C2)[C@H](O)[C@H](O)[C@H]1O | inactive | –
Nc1ncn[nH]1 | inactive | –
Clc1cccc(Cl)c1Cl | inactive | –
Cc1cc(Cl)ccc1OCCCC(=O)O | inactive | –
CC(C=O)Cc1ccc2c(c1)OCO2 (stereo not given) | inactive | –
CN(N=O)C(N)=O | inactive | –
OCCCCO | inactive | –
O=c1oc2ccccc2c(O)c1C(CC(O)c1ccc(-c2ccc(Br)cc2)cc1)c1ccccc1 (stereo not given) | inactive | –
CCCCN(CCCC)C(=S)[S-].CCCCN(CCCC)C(=S)[S-].[Ni+2] | inactive | –
Cc1cccc(OP(=O)(Oc2cccc(C)c2)Oc2cccc(C)c2)c1 | inactive | –
CCOP(=S)(OCC)SCSc1cc(Cl)ccc1Cl | inactive | –
NC(=O)CCl | inactive | –
Oc1ccc(Cc2ccc(O)cc2)cc1 | inactive | –
CNC(=O)CSP(=O)(OC)OC | inactive | –
